In PubChem BioAssay AID2314 (National Center for Advancing Translational Sciences (NCATS), 2010) one finds max response data, which are given here for 96 compounds.

In all, about 300,000 compounds went through this assay and about 37,000 (12%) were called active. The entries come from a sample that favours actives as a whole. Values without a mark were called inactive. No stated cut-off is given here; in the data, active means max response mostly above about 13% (no sharp cut-off); inactive means mostly below about 14%.

A short description of the assay: Cycloheximide Counterscreen for Small Molecule Inhibitors of Shiga Toxin. Further: read at 38.3 µM for the half of the compounds with a filed dose; 0% is about no effect. As to conditions: cell reporter, cycloheximide protein synthesis inhibition counterscreen; stronger effect = higher value.
In the case of `O=C(O)CC(CC(=O)N1CCOCC1)c1ccccc1` (stereo unspecified), the max response is -2.32%.

In the case of `COCCN(CCOC)S(=O)(=O)c1ccc(/C(O)=C(\C#N)c2nc3ccccc3[nH]2)cc1`, the max response was 12.2% (active).

As to `CCN1C(=S)N[C@@H](c2cccc(C(F)(F)F)c2)C(C(=O)OC)=C1C`, the max response is -8.93%.

Consider `CCOC(=O)N1CCN(C(=O)C2CCN(S(=O)(=O)c3cc(Cl)ccc3OCC)CC2)CC1`, for which the max response is 11.3%.

For the compound `O=C(O)CN1CCN(C(c2ccccc2)c2ccccc2)CC1`, the max response is -0.558%.

As to `CC(C)(C)SCCNC(=O)c1cccc([N+](=O)[O-])c1`, the max response was 19.6% (active).

As for `O=C(Cc1ccccc1)Nc1c(C(=O)N2CCCCCC2)cnn1-c1ccccc1`, the max response was -1.98%.

With `CN(C)/C=C(/C(=O)c1ccc(F)cc1)S(=O)(=O)c1ccc(F)cc1`, the max response is 27.7% (active).

On to `CC(C)(C)c1ccc(OC2=CS(=O)(=O)c3ccccc32)cc1`, for which the max response is 81.1% (active).

`Cc1ccc(SCc2c(C(=O)N/N=C/C3CC=CCC3)nnn2-c2nonc2N)cc1` (stereo unspecified): the max response was -2.54%.

Regarding `O=C(Nc1ccc(OCC(=O)N2CCOCC2)cc1)c1cc(F)c(F)cc1Cl`, the max response is 2.51%.

Regarding `Cc1cccc(OCC(=O)Nc2ccc(C(=O)O)cc2NC(=O)COc2cccc(C)c2)c1`, the max response is 2.91%.

Consider `O=C(c1ccc(F)cc1)N1CCC(n2nnc3ccccc32)CC1`, for which the max response was 50% (active).

Regarding `CCOC(=O)C1C(c2ccc(O)cc2)NC(=O)NC1(O)C(F)(F)F` (stereo unspecified), the max response was -1.88%.

For `COC(C(=O)Nc1ccc(C(C)=O)cc1)c1ccccc1` (stereo unspecified), the max response is -2.94%.

Take `COc1ccc(/C=C(/NC(=O)c2ccc(C)cc2)c2nc3ccccc3[nH]2)cc1OC`: the max response was -2.64%.

With `O=C(CNC(=O)c1ccccc1)Oc1ccc([N+](=O)[O-])cc1`, the max response was 0.695%.

In the case of `COc1ccc(OC)c(CNC(=O)c2cc(=O)[nH]c3ccc(S(=O)(=O)N4CCCC4)cc23)c1`, the max response is 11.5%.

Consider `O=C(Cn1c(=O)sc2ccccc21)Nc1ccc2c(c1)OCCO2`, for which the max response is -0.826%.

In the case of `CCN(CC)CCCSc1nc2ccccc2s1`, the max response was 36% (active).

In the case of `CCOC(=O)c1c(C)[nH]c(C)c1S(=O)(=O)NCCCc1ccco1`, the max response is -2.93%.

Take `CC1(C)OC(=O)N2CCc3ccccc3C21C` (stereo unspecified): the max response was -1.95%.

For `COC(=O)c1cccc(C(=O)N2CCC(CCC(=O)NCc3ccc(F)cc3)CC2)c1`, the max response was -0.695%.

As for `CCc1ccc(OCC(=O)N(Cc2ccccc2)C2CCS(=O)(=O)C2)cc1` (stereo unspecified), the max response is -3.33%.

Regarding `Cc1n[nH]c(=O)c2c1nnn2Cc1ccc(F)cc1`, the max response is -2.69%.

As to `Cc1ccc(/C=N/NC(=O)c2cc3ccccc3cc2O)o1`, the max response is 19.4% (active).

In the case of `COc1ccc(N2CCN(C(=O)[C@@H](NC(=O)c3cc(OC)cc(OC)c3)C(C)C)CC2)cc1`, the max response was -0.698%.

Consider `Cc1nn(C(=O)c2ccoc2C)c(N)c1-c1ccccc1`, for which the max response is 53.9% (active).

Take `O=C(N/N=C/c1ccccn1)c1cccc(NC(=O)c2ccc(Cl)cc2)c1`: the max response was 13%.

Consider `COc1ccc(-c2nc(CS(=O)CC(=O)NCc3ccccn3)c(C)o2)cc1` (stereo unspecified), for which the max response is 7.49%.

As for `Cc1c(C(N)=O)sc2ncn(CCOc3ccccc3)c(=O)c12`, the max response is 17.6% (active).

In the case of `CC(C)CCC(C)NC(=O)c1ccc2nccnc2c1` (stereo unspecified), the max response is 53.8% (active).

Consider `CCOC(=O)c1ccc(NC(=O)CSc2nnc(COc3ccccc3OC)n2C)cc1`, for which the max response was 4.99%.

`COc1ccc(N2C(=O)NC(NS(=O)(=O)c3ccc(Cl)cc3)(C(F)(F)F)C2=O)cc1` (stereo unspecified): the max response was -5.1%.

On to `COc1ccc(OCCCCN2CCC(C)CC2)cc1`, for which the max response was -5.4%.

As for `Cc1ccc(S(=O)(=O)NCCSC(C)(C)C)cc1`, the max response was 1.94%.

`N#C/C=C/N1CCN(Cc2ccc3c(c2)OCO3)CC1`: the max response is -4.02%.

For the compound `COC(=O)C1(C)CC1(c1ccccc1)c1ccccc1` (stereo unspecified), the max response was -2.76%.

Turning to `C=CCNc1nc(N)c(C(=C(C#N)C#N)c2ccccc2)s1`, the max response is 1.38%.

Consider `CSc1ccccc1NC(=O)Cc1ccc(Br)cc1`, for which the max response is -3.62%.

Take `Cc1cc(NC(=O)Nc2ccccc2[N+](=O)[O-])no1`: the max response is 16.1% (active).

Consider `COc1ccc(Cc2nc(-c3ccccn3)no2)cc1OC`, for which the max response was 33% (active).

As for `CC/C(O)=C1\C(=O)CC(C)(C)CC1=NCCc1nc2ccccc2[nH]1`, the max response was 6.92%.

Consider `COc1cc(OC)c(S(=O)(=O)Nc2ccccc2C(=O)O)cc1S(=O)(=O)Nc1ccccc1C(=O)O`, for which the max response was -2.35%.

Turning to `COc1cccc(OCC(=O)NNC(=O)c2cnccn2)c1`, the max response is -1.98%.

Consider `COc1ccccc1C(=O)Nc1ccnn1C1CCN(C(=O)C(C)(C)C)CC1`, for which the max response is 2.22%.

For `COc1cc(/C=N/NC(=O)c2ccc(N3CCCC3=O)cc2)ccc1O`, the max response is 36% (active).

Consider `CCCCNC(=O)CSc1nnc(-c2ccco2)n1C`, for which the max response was 1.17%.

For the compound `CCOC(=O)Cc1csc(SCc2cc(=O)oc3cc(O)ccc23)n1`, the max response was -1.72%.

Consider `Cc1nn(C)cc1C(=O)Nc1ccccc1Br`, for which the max response was 9.35%.

As for `CC(C)(C)C(=O)/C(C#N)=C/c1ccc(O)cc1`, the max response was 8.63%.

For the compound `CC(CC(=O)O)C(=O)c1ccc(Cl)c([N+](=O)[O-])c1` (stereo unspecified), the max response was -0.656%.

For `O=C(NC1C2CC3CC(C2)CC1C3)c1ccc(N2CCNCC2)c([N+](=O)[O-])c1` (stereo unspecified), the max response is -2.96%.

Consider `CC(C)(C)c1ccccc1NC(=O)CN1C(=O)NC2(CCCC2)C1=O`, for which the max response is -4.11%.

On to `CC(C)C[C@@H](COc1ccccc1)N1CCN(CC(C)C)CCC1=O`, for which the max response is 12.1%.

As to `Cc1ccccc1C(=O)Nc1ccccc1Sc1ccccc1`, the max response was -2.65%.

Turning to `CN(Cc1ccccc1)CC(O)COc1ccc(CNCc2cc3ccccc3s2)cc1` (stereo unspecified), the max response was -1.23%.

Turning to `O=c1nc(N/N=C/c2ccco2)cn[nH]1`, the max response is 35.1% (active).

`O=C(Nc1nc(-c2ccc(-c3ccccc3)cc2)cs1)c1cnccn1`: the max response was 35.3% (active).

Consider `Cc1noc(NS(=O)(=O)c2ccc(NC(=O)C34CCC(CC3)C4)cc2)c1C`, for which the max response is -1.3%.

`CC(CN1CCCCC1)c1ccccc1` (stereo unspecified): the max response was -3.13%.

Take `CC(C)c1ccc(NC(=O)[C@@H](NC(=O)N2CC(=O)Nc3ccccc32)C(C)C)cc1`: the max response was 1.52%.

Regarding `O=C(Nc1ccccc1)c1cccnc1Nc1ccccc1`, the max response is 15%.

Turning to `O=C(Nc1ccncc1)c1c(F)cccc1F`, the max response was 14.2%.

As to `Cc1nc(CN(C)C(=O)CC2C(=O)NCCN2Cc2ccc(F)cc2)cs1` (stereo unspecified), the max response is -1.31%.

For the compound `COCCCNCCOCCOc1ccc(Cl)cc1Br`, the max response was -3.84%.

Consider `Brc1ccc(C2=NCCC(c3ccccc3)O2)cc1` (stereo unspecified), for which the max response is 6.52%.

Turning to `Cn1cnc(S(=O)(=O)Nc2ccc3c(c2)OCCO3)c1`, the max response is -2.48%.

`CCOC(=O)COn1c(=O)c(-c2ccc(OCC)cc2)[n+]([O-])c2ccccc21`: the max response was 21.8% (active).

As for `Cc1ccc(C(C[N+](=O)[O-])c2c(C)cc3ccccn23)cc1` (stereo unspecified), the max response is -2.05%.

On to `CCCCN(CCCC)CCCNC(=O)CN1C(=O)COc2ccc(S(=O)(=O)N3CCC(C)CC3)cc21`, for which the max response is -3.42%.

Regarding `COc1ccccc1C(C)NC(=O)Cc1ccsc1` (stereo unspecified), the max response is 5.18%.

`O=C(c1ccc(S(=O)(=O)c2ccccc2)cc1)N1CCCCCC1`: the max response was -1.02%.

As for `O=C(CCCn1c(SCC(=O)c2ccc(F)cc2)nc2ccccc2c1=O)NCc1ccco1`, the max response was -0.158%.

As to `O=C(Nc1ccc(Cl)cc1)Nc1ccc(Oc2cccnc2)nc1`, the max response is 46.4% (active).

With `CN1CCN(/N=C2/C(=O)Nc3ccc([N+](=O)[O-])cc32)CC1`, the max response was 9.26%.

`Cc1ccc(NC(=O)C(CC(=O)O)C2CCCO2)c(C)c1` (stereo unspecified): the max response is -2.11%.

Turning to `COc1ccc(CC(=O)Nc2ccccc2NC(=O)c2ccco2)cc1OC`, the max response was 6.8%.

As for `O=C(CSc1cccc[n+]1[O-])c1ccc(-c2ccccc2)cc1`, the max response is 44.8% (active).

As to `CC(C)(C)c1cc2cccnc2n1Cc1cccc(F)c1`, the max response was -4.56%.

Regarding `CS(=O)(=O)N(CC(=O)N1CCN(Cc2ccccc2)CC1)c1ccc2c(c1)OCCO2`, the max response was -2.95%.

As for `COc1ccc(C(=O)Nc2ccccc2C(=O)NCc2ccco2)cc1`, the max response is -2.2%.

Regarding `Cc1nn(-c2ccccc2)c(C)c1/C=N/NC(=O)CSc1nc2ccccc2c(=O)n1-c1ccccc1`, the max response is -2.06%.

On to `O=C(Nc1ccc2c(c1)OCCO2)C1CCCN(c2ncccn2)C1` (stereo unspecified), for which the max response is 22% (active).

Consider `O=C(Nc1ccc(N2CCOCC2)c(Cl)c1)c1ccc(S(=O)(=O)N2CCOCC2)cc1`, for which the max response was 5.48%.

On to `O=C(NC1CC1)c1ccc(-c2ccccc2)cc1`, for which the max response was 42.7% (active).

With `COc1ccc(CCNC(=O)CCC(=O)NC2CCCCC2)cc1OC`, the max response is -1.91%.

For `COc1cc(C(=O)OC(C)C(=O)NCC2CCCCC2)cc(NC(=O)c2ccco2)c1OC` (stereo unspecified), the max response was -2.06%.

Consider `C#CCNC(=O)C1=C[C@@H](c2ccccc2)[C@H](CCCO)[C@@H](OCC)O1`, for which the max response was 0.207%.

In the case of `O=C(Nc1nnc(SCc2c(Cl)cccc2Cl)s1)c1cccc([N+](=O)[O-])c1`, the max response was 8%.

As for `CN(CCc1ccccc1)c1ccc([N+](=O)[O-])cn1`, the max response was 0.432%.

Regarding `CCOC(=O)C1CN(S(=O)(=O)c2ccc(OC)cc2)c2cc(Cl)ccc2O1` (stereo unspecified), the max response was -3.3%.

For the compound `Cc1ccc2c(c1)C(c1ccccc1)N(C(=O)c1ccc(S(=O)(=O)N3CCOCC3)cc1)CC(=O)N2` (stereo unspecified), the max response is -1.59%.

Turning to `Cc1ccc(NC(=O)NCC(c2cccnc2)N2CCOCC2)cc1` (stereo unspecified), the max response is -4.08%.

For `CCc1cc(-c2nnc(SCC(=O)NC3CC3)n2C)cs1`, the max response is 5.72%.

For the compound `CCc1nn(CCCC(=O)NC(C)c2ccccc2)c(=O)c2cc3occc3n12` (stereo unspecified), the max response was 10.1%.
